From PubChem BioAssay (Tox21)
“And” between values parts separate entries of the source, which are not always exact repeats. Equal values may be shown once. Results filed as inconclusive are left out. Where a call stands in place of a potency, no number is given. Some structures have more than one record in an assay (separate samples or runs), and their calls can disagree. The source made the active and inactive calls. Unless noted, the call rests on the fitted dose curve; in most records, active means well fitted curve in the direction sought with a large enough effect in the repeat runs; inconclusive means weak or mixed curves; inactive means no such curve, though single readings can be large; an effect the other way counts as inactive or inconclusive.

Assays:
[1] = A CellTox Green Cytotoxicity Assay to monitor cytotoxicity in HEK293 cells - 0 hour (AID 1224869); further: nearly all actives have a fitted effect of over 50% in size; further: potency means the concentration at half of the fitted maximal effect
Outline: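 HEK293 cells premixed with CellTox Green dye were seeded at 600 cells/well and left 5 h at 37 C/5% CO2 before pin transfer of 23 nL compound in DMSO. Fluorescence from dye bound to dead-cell DNA was read during 40 h treatment.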

[2] = A CellTox Green Cytotoxicity Assay to monitor cytotoxicity in HepG2 cells - 8 hour (AID 1224890); further: nearly all actives have a fitted effect of over 45% in size; further: potency means the concentration at half of the fitted maximal effect
Outline: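 HepG2 cells were seeded together with the CellTox Green dye at 600 cells/well, left 5 h at 37 C/5% CO2, then given compounds in DMSO. Fluorescence from dye bound to dead-cell DNA was read repeatedly over 40 h of treatment at 37 C.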

[3] = qHTS assay to identify small molecule antagonists of the estrogen receptor alpha (ER-alpha) signaling pathway using the BG1 cell line in the presence of 0.1 nM 17-beta-estradiol - cell viability counter screen (AID 1259241); further: nearly all actives have a fitted effect of over 40% in size; further: potency means the concentration at half of the fitted maximal effect
Outline: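 CellTiter-Fluor read (30 min, 37C) on ER-alpha/ERE-luc VM7Luc4E2 cells; 22 hr compound treatment; agonist 0.1 nM E2 final; same-well multiplex.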

[4] = qHTS assay to identify small molecule HDAC inhibitors (AID 1259364); further: top concentration of the series differs between compounds; nearly all actives have a fitted effect of over 45% in size
Outline: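 Wild-type HCT-116 cells were plated overnight, exposed to compounds for 2 h at 37 °C, then given HDAC-Glo class I/II luminogenic reagent for 30 min at room temperature before luminescence was read.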

[5] = qHTS assay to identify small molecule HDAC inhibitors - cell viability counter screen (AID 1259365); further: nearly all actives have a fitted effect of over 50% in size
Outline: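 To flag cytotoxic hits, 1,500 wild-type HCT-116 cells per well, plated the day before, receive test compounds for 2hr at 37 C before CellTiter-Glo reagent and a luminescence read.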

[6] = qHTS assay to identify small molecule agonists of the sonic hedgehog signaling (Shh) pathway (AID 1259368; calls by dose curve; further: nearly all actives have a fitted effect of over 15% in size)
Outline: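 NIH/3T3-derived 3T3Gli1-Luc cells carrying a stably integrated Gli1 response element–firefly luciferase reporter were plated, left 4 hr at 37 C, then given compounds in DMSO for 24 hr. Luminescence was read 30 min after adding luciferase reagent.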

[7] = Caspase-3/7 induction in CHO-K1 cells by small molecules, qHTS assay (AID 1346980); further: nearly all actives have a fitted effect of over 15% in size
Outline: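 Wild-type cells were seeded at 1,500 per well and settled 5 hr at 37 C, 5% CO2, then exposed to DMSO-dissolved compounds for 17 hr. Caspase-Glo 3/7 reagent was added, and luminescence was read after 30min at room temperature.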

[8] = target: Acetylcholinesterase (Homo sapiens) (UniProt P22303); assay: Acetylcholinesterase (AChE) small molecule antagonists: colormetric cell-based qHTS assay (AID 1347395; calls by dose curve; further: nearly all actives have a fitted effect of over 30% in size; further: potency means the concentration at half of the fitted maximal effect)
Sequence of Acetylcholinesterase (Homo sapiens) (P22303 whole entry, looked up): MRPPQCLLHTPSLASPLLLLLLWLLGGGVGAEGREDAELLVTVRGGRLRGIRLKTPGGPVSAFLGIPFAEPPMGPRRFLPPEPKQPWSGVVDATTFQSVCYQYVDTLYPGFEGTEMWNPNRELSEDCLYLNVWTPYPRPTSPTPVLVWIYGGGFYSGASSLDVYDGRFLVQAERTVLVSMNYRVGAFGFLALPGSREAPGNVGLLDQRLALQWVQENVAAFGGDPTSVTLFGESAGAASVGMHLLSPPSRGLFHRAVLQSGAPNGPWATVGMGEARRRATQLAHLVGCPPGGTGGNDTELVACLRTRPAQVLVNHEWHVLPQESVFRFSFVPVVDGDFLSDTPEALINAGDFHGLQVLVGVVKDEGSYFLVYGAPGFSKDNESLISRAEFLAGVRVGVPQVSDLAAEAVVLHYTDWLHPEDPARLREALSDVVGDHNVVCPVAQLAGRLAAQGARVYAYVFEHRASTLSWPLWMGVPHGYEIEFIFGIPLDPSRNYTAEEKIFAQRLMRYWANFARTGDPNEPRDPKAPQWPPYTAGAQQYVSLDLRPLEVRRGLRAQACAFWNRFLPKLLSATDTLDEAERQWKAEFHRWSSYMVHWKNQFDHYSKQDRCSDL
Outline: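 In this cell-based qHTS, attached SH-SY5Y cells were treated with test chemicals for 30 min, after which acetylthiocholine hydrolysis was followed by DTNB colour development over 90 min at 37 C.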

[9] = target: Acetylcholinesterase (Homo sapiens) (UniProt P22303); assay: Acetylcholinesterase (AChE) small molecule antagonists: enzyme-based qHTS assay (AID 1347397; calls by dose curve; further: nearly all actives have a fitted effect of over 55% in size; further: potency means the concentration at half of the fitted maximal effect); settings: Potency: AChE enzyme activity inhibition; outcome: AChE enzyme activity inhibition
Outline: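 Human recombinant acetylcholinesterase; substrate acetylthiocholine; thiocholine quantified with DTNB (colorimetric). Compound preincubation 30 min RT; reaction 10 min RT.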

[10] = target: Acetylcholinesterase (Homo sapiens) (UniProt P22303); assay: Acetylcholinesterase (AChE) small molecule antagonists: fluorescence cell-based qHTS assay (AID 1347398; calls by dose curve; further: nearly all actives have a fitted effect of over 50% in size; further: potency means the concentration at half of the fitted maximal effect); settings: Potency: AChE activity; outcome: AChE activity
Outline: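 Thiocholine generated from acetylthiocholine by SH-SY5Y cell AChE is detected with Thiolite Green (Ex/Em 490/520 nm) after 40 min at room temperature, following 30 min compound pretreatment at 37 C.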

[11] = target: Acetylcholinesterase (Homo sapiens) (UniProt P22303); assay: Acetylcholinesterase (AChE) small molecule antagonists: enzyme-based qHTS assay with human liver microsomes (AID 1347399; calls by dose curve; further: nearly all actives have a fitted effect of over 60% in size; further: potency means the concentration at half of the fitted maximal effect); settings: Potency: qHTS inhibition; outcome: qHTS inhibition
Outline: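 Recombinant human AChE (50 mU/mL in the enzyme mix) and human liver microsomes (0.25 mg/mL final) were preincubated with compound and NADPH (0.25 mg/mL final) for 30 min at 37 C. Acetylthiocholine/DTNB was then added; thiocholine was read colorimetrically after 10 min at room temperature.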

[12] = target: Cytochrome P450 1A2 (Homo sapiens) (UniProt P05177); assay: Cytochrome P450 Family 1 Subfamily A Member 2 (CYP1A2) small molecule antagonists: luciferase reporter qHTS assay (AID 1671199); further: nearly all actives have a fitted effect of over 50% in size; further: potency means the concentration at half of the fitted maximal effect
Sequence of Cytochrome P450 1A2 (Homo sapiens) (P05177 whole entry, looked up): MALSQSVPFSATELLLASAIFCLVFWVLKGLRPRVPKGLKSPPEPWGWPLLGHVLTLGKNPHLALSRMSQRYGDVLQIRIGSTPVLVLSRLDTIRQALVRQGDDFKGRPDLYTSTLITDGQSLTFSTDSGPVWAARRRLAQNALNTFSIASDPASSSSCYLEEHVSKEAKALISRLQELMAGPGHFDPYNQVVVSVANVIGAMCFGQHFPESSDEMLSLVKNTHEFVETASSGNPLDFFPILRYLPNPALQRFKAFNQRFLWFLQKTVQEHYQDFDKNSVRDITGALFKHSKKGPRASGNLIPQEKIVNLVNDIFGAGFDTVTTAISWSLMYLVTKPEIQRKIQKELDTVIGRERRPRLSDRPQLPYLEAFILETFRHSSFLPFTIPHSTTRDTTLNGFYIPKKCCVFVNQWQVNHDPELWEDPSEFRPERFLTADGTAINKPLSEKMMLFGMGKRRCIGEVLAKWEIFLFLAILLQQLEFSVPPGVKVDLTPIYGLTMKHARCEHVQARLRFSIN
Outline: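 Human CYP1A2 activity measured with a P450-Glo proluciferin substrate; compounds in DMSO preincubated 10 min at room temperature with enzyme-substrate mix, then NADPH regeneration system added for 1 h. Luciferin detection reagent, 20 min, luminescence read.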

[13] = qHTS assay to identify small molecule agonists of the estrogen related receptor (ERR) signaling pathway from Tox21 library (AID 1224849; calls by dose curve; further: nearly all actives have a fitted effect of over 15% in size); settings: ERR reporter cell line, ONE-Glo luciferase, 18 h; at 92.4 µM (top of the series) unless noted
Outline: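 ERR reporter cell line (NTP) seeded, rested 6 h at 37 C/5% CO2, then pinned with Tox21 compounds in DMSO. After 18 h at 37 C, ONE-Glo luciferase luminescence was read following 30 min at room temperature.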

[14] = Caspase-3/7 induction in HepG2 cells by small molecules, qHTS assay (AID 1346978); further: nearly all actives have a fitted effect of over 15% in size; further: potency means the concentration at half of the fitted maximal effect
Outline: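 Wild-type HepG2 cells (2,000/well) were settled 5 h at 37 C, 5% CO2, then exposed to compounds in DMSO for 17 h. Caspase-3/7 activity was read by luminescence 30 min after adding Caspase-Glo 3/7 reagent at room temperature.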

[15] = qHTS assay to identify small molecule antagonists of the estrogen related receptor (ERR) signaling pathway - cell viability counter screen (AID 1224818);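 further: viability measured after 17.5 h of compound exposure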
Outline: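 ERR reporter cells plated 6 h at 37 C/5% CO2, then compounds in DMSO pin-transferred and incubated 17.5 h at 37 C. Viability read as CellTiter-Fluor fluorescence after 30 min at 37 C.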

[16] = qHTS assay to identify small molecule antagonists of the estrogen related receptor (ERR) signaling pathway (AID 1224819)
Outline: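 ERR reporter cells were plated at 2,000 cells/well and left 6 h at 37 C/5% CO2 before pin-tool transfer of compounds in DMSO. After 18 h at 37 C, One-Glo was added and luminescence was read 30 min later at room temperature.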

[17] = qHTS assay to identify small molecule agonists of the estrogen related receptor (ERR) signaling pathway (AID 1224820)
Outline: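 Cells: ERR line from NTP, 2,000/well. Pre-incubation 6 h, 37 C/5% CO2. Compound (DMSO) pin transfer, 18 h 37 C. One-Glo, 30 min RT, luminescence.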

[18] = tested on: estrogen-related receptor alpha (ERRalpha) with PGC-1alpha coactivator, human; assay: qHTS assay to identify small molecule antagonists of the estrogen related receptor signaling pathway with the pleiotropic PPARgamma coactivator (PGC) (AID 1224821; calls by dose curve)
Outline: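 Luminescent read-out (One-Glo, 30 min at room temperature) following 18 h treatment of PGC/ERR cells at 37 C with compounds delivered in DMSO. Cells had settled 6 h at 37 C/5% CO2 before dosing.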

[19] = qHTS assay to identify small molecule antagonists of the estrogen related receptor signaling pathway with the pleiotropic PPARgamma coactivator (PGC) cell viability counter screen (AID 1224822)
Outline: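 PGC/ERR cells were seeded at 2,000 cells/well, rested 6 h at 37 C/5% CO2, then given compounds in DMSO by pin tool and incubated 17.5 h at 37 C. Viability came from CellTiter-Fluor fluorescence after 30 min.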

[20] = qHTS assay to identify small molecule agonists of the estrogen related receptor signaling pathway with the pleiotropic PPARgamma coactivator (PGC) (AID 1224823)
Outline: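 Steps: plate PGC/ERR cells at 2,000 cells/well; incubate 6 h, 37 C/5% CO2; pin-transfer compounds (DMSO); incubate 18 h, 37 C; add One-Glo; 30 min RT; read luminescence.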

SMILES | Potency [1] | Potency [2] | Potency [3] | outcome [4] | outcome [5] | outcome [6] | outcome [7] | Potency [8] | Potency [9] | Potency [10] | Potency [11] | Potency [12] | activity change, positive = activation [13] | Potency [14] | Potency [15] | Potency [16] | Potency [17] | Potency [18] | Potency [19] | Potency [20]
OCC(c1ccc(Cl)cc1)c1ccc(Cl)cc1 | inactive | 49 µM (active) | inactive | inactive | inactive | inactive | inactive | inactive | inactive | inactive | inactive | 35.6 µM (active) |  |  |  |  |  |  |  | 
CC(c1ccccc1)(c1ccc(O)cc1)c1ccc(O)cc1 | inactive |  | inactive | inactive | inactive | inactive | inactive | inactive |  | inactive | inactive | inactive | -53.1% (inactive) |  |  |  |  |  |  | 
CC(C)(C)c1cc(C(C)(C)C)c(O)c(C(C)(C)C)c1 |  |  |  |  |  |  |  | inactive | inactive | inactive | inactive |  |  | inactive |  |  |  |  |  | 
Oc1c(I)cc(I)cc1I | inactive | inactive | inactive | inactive | inactive | inactive | inactive | inactive | inactive | inactive | inactive | 39.9 µM (active) | -24.5% (inactive) | inactive |  |  |  |  |  | 
O=[N+]([O-])c1cc(C(F)(F)F)ccc1Cl |  |  |  |  |  |  |  | inactive | inactive | inactive | inactive |  | -5.28% (inactive) |  |  |  |  |  |  | 
Cc1cc(C)c(C(=O)P(=O)(c2ccccc2)c2ccccc2)c(C)c1 | inactive | inactive | inactive | inactive | inactive | inactive | inactive | inactive | inactive | inactive | inactive | inactive | -54.9% (inactive) | inactive |  |  |  |  |  | 
N#Cc1cc([N+](=O)[O-])ccc1N | inactive | inactive | inactive | inactive | inactive | inactive | inactive | inactive | inactive | inactive | inactive | 35.6 µM (active) | -2.3% (inactive) | inactive |  |  |  |  |  | 
CCOC(=O)C(O)(c1ccc(Cl)cc1)c1ccc(Cl)cc1 | inactive | inactive | inactive | inactive | inactive | inactive |  | inactive | inactive | inactive | inactive | 40.3 µM (active) and 71 µM (active) |  |  |  |  |  |  |  | 
COc1cc(OC)c(OC)cc1C=O | inactive |  |  | inactive | inactive | inactive | inactive | inactive | inactive | inactive | inactive | 11 µM (active) | -39.3% (inactive) | inactive | inactive | inactive | inactive | inactive | inactive | inactive
O=C(c1ccc(Cl)cc1)c1ccc(Cl)cc1 |  |  |  |  |  |  |  | inactive | inactive | inactive |  |  |  | inactive |  |  |  |  |  | 
CN1CSC(=S)N(C)C1 | inactive | inactive | 17.1 µM (active) | inactive | inactive | inactive | inactive | inactive | inactive | inactive | inactive | inactive and 39.8 µM (active) | -78.8% (inactive) and -76.3% (inactive) | 7.66 µM (active) |  |  |  |  |  | 
ClC1=C(Cl)[C@]2(Cl)[C@@H]3[C@@H](Cl)[C@H]4O[C@H]4[C@@H]3C1(Cl)C2(Cl)Cl | inactive |  | inactive | inactive | inactive | inactive | inactive | inactive | inactive | inactive | inactive | inactive | -26.9% (inactive) | inactive |  |  |  |  |  | 
CCN(CC)C(=O)Cl | inactive | inactive | inactive | inactive | inactive | inactive | inactive | inactive | inactive | inactive | inactive | inactive | -1.51% (inactive) | inactive |  |  |  |  |  | 
CNC(=O)Oc1cc(C)c(SC)c(C)c1 |  | inactive | inactive | inactive | inactive | inactive | inactive | 3.17 µM (active) | 3.56 µM (active) | 1.59 µM (active) | 22.4 µM (active) | 6.33 µM (active) |  | inactive |  |  |  |  |  | 
O=C(Nc1ccccc1-c1ccc(Cl)cc1)c1cccnc1Cl | 46.3 µM (active) | 41.2 µM (active) | inactive | inactive | inactive | inactive | inactive | inactive | inactive | inactive | inactive | 8.42 µM (active) | -31.8% (inactive) | inactive |  | inactive | inactive |  | inactive | inactive
c1ccc2c(c1)Sc1ccccc1N2CC1CN2CCC1CC2 (stereo unspecified) | inactive |  | inactive | inactive | inactive | inactive | inactive | inactive | inactive | inactive | inactive | inactive | -49.8% [at 42.5 µM] (inactive) |  |  |  |  |  |  | 
CCC(C)=O |  |  |  |  |  |  |  | inactive | inactive | inactive | inactive |  | -6.3% (inactive) |  |  |  |  |  |  | 
